DUSP3 inh: VHR1 phosphatase inhibitors, primary screen, biochemical, absorbance, uHTS; Dual specificity protein phosphatase 3 (Homo sapiens), P51452; hit rate 0.52% among 290,000; AID 1654, 2009; inhibition, % at 13.3 µM; recombinant VHR phosphatase, pNPP absorbance; in the data active = inhibition above about 50%
SSB-PriA inh: inhibitors of Klebsiella pneumoniae PriA binding to SSB C-terminal tail, primary screen, biochemical, AlphaScreen; hit rate 0.6% among 430,000; AlphaScreen SSBct-PriA binding, biotinylated peptide; inhibition, % at 33 µM; PriA–SSB C-terminal tail interaction (Klebsiella pneumoniae); AID 1272365, 2023; in the data active = inhibition mostly above about 37%, no sharp cut-off; inactive = mostly below about 20%;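 note: plate controls were negative control peptide for no effect and reference peptide for full effect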
TcdB inh: TcdB glycohydrolase inhibitors, primary screen, biochemical, single point, plate reader; inhibition, % at 9.99 µM; hit rate 0.24% among 350,000; TcdB glycohydrolase enzymatic assay; in the data active = inhibition above about 10%
SARS 3CLpro inh: SARS-CoV 3CLpro protease inhibitors, primary screen, biochemical, quenched FRET | recombinant SARS-CoV 3CLpro, quenched FRET peptide cleavage | inhibition, % at 6 µM | hit rate 0.14% among 290,000 | AID 1706, 2009; in the data active = inhibition above about 12%
Vc quorum ag: inducers of Vibrio cholerae quorum light production without autoinducers, primary screen, BH1578 luxS cqsA deficient, single point. V. cholerae BH1578 lux reporter, luminescence, 6 h. activation, % at 18.7 µM. hit rate 0.16% among 350,000. AID 588436, 2011; in the data active = activation mostly above about 9.7%, no sharp cut-off
CCHF vOTU inh: CCHFV vOTU protease inhibitors, primary screen, biochemical, Pep-AMC substrate, fluorescence; Crimean-Congo hemorrhagic fever virus L polyprotein viral ovarian tumor (vOTU) protease …; inhibition, % at 11.5 µM; hit rate 0.55% among 370,000; AID 651958, 2012; in the data active = inhibition above about 30%; note: 0% = vehicle wells with enzyme and 100% = no enzyme wells
* = called active by the depositor; i = inactive; x = not tested or not shown. The list is not random: actives were taken first. Their share in the collection is about 1.3%.

SMILES | DUSP3 inh | SSB-PriA inh | TcdB inh | SARS 3CLpro inh | Vc quorum ag | CCHF vOTU inh
CS(=O)(=O)c1ccc(C(=O)Nc2nnc(Cc3cccs3)o2)cc1 | x | 64* | x | x | x | x
Cc1nc(C)c(C(=O)N(c2ccccc2F)C(C(=O)NCC2CCCO2)c2ccccc2)s1 (stereo not drawn) | 54* | -9 | 2 | -6 | 0 | -2
O=c1c2ccccc2nc(SCc2ccccc2Cl)n1Cc1ccccc1 | -8 | -16 | x | -1 | 26* | -1
C[C@@H](C(=O)NCc1ccco1)N1C(=O)N2CCc3c([nH]c4ccccc34)[C@@]2(C)C1=O | 17 | 47* | 1 | 5 | 0 | -4
CCOC(=O)N1CCc2c(sc(NC(=O)[C@@H]3COc4ccccc4O3)c2C(N)=O)C1 | x | -3 | x | x | x | x
O=C(NCc1cccs1)Nc1ccc(-c2cnc3n2CCC3)cc1 | x | 5 | x | x | x | x
COc1ccc(C=NNC(=O)Cc2csc(Nc3cccc(C(F)(F)F)c3)n2)c(OC)c1 | x | 15 | x | x | x | x
Nc1ccc(N2CCCCC2)cc1N1CCCCC1 | 14 | 63* | x | -3 | 0 | 15
CCNC(=O)NCCN1CCC(c2cccs2)CC1 | x | -10 | x | x | x | x
COc1ccc(C(=O)c2ccccc2)c2c(O)ccc(C(=O)c3ccccc3)c12 | 19 | 1 | x | 1 | 3 | 5
COc1ccc(S(=O)(=O)NCCn2ccnc2-c2ncccn2)c(C)c1 | x | 81* | x | x | x | x
CCn1c(=N)c(S(=O)(=O)c2ccccc2)cc2c(=O)n3ccccc3nc21 | 14 | -2 | 0 | -3 | i | -30
CCC(C)Nc1c([N+](=O)[O-])cc(C)cc1[N+](=O)[O-] (stereo not drawn) | 10 | 53* | x | 3 | -2 | -10
O=C(CCc1ccc(O)c(O)c1)N/N=C/c1ccc2c(c1)OCO2 | 18 | x | 1 | 0 | 2 | -2
CCOC(=O)CC(=O)CSc1ccc2nnc(-c3ccccn3)n2n1 | x | 64 | x | x | x | x
O=C(N/N=C/c1ccc(OC(=O)c2ccc3c(c2)OCO3)cc1)c1cncc(Br)c1 | 51* | x | x | -2 | 0 | 4
COc1ccc(CNS(=O)(=O)c2ccc(-c3cc(C)no3)cc2)cc1 | 60* | -3 | 1 | 0 | i | 12
COc1cc(OC)c2c(-c3ccccc3)cc(=O)oc2c1C(CCN1CCN(c2ccccc2)CC1)c1ccc(N(C)C)cc1 (stereo not drawn) | 11 | 55* | 2 | x | i | 13
Cc1cc(S(=O)(=O)Nc2cccnc2)cc([N+](=O)[O-])c1C | x | 11 | x | x | x | x
Cn1c(-c2ccccn2)nn(CC(=O)Nc2ccc(OC(F)(F)F)cc2)c1=O | x | -12 | x | x | x | x
Cc1ccc2nc(N(CCCN(C)C)C(=O)c3cc(-c4cccs4)nc4ccccc34)sc2c1 | 32 | 44* | 0 | 7 | -1 | -12
CN(C)CCCN(C(=O)c1ccc(C(=O)c2ccccc2)cc1)c1nc2ccc(F)cc2s1 | 5 | 17 | 2 | 6 | i | 6
CS(=O)(=O)N(Cc1ccoc1)Cc1cccs1 | x | -23 | x | x | x | x
COc1ccc(Cl)cc1NC(=O)NC[C@H](OC)c1cccc(F)c1 | x | -11 | x | x | x | x
COc1ccc(S(=O)(=O)Nc2c(C(=O)O)[nH]c3ccccc23)c(OC)c1 | 25 | -9 | x | 1 | 3 | 7
SMILES | DUSP3 inh | SSB-PriA inh | TcdB inh | SARS 3CLpro inh | Vc quorum ag | CCHF vOTU inh
CC(C)COC(=O)n1ccc(C(=O)N2CCCCC2)n1 | 51* | 1 | x | 3 | i | 14
O=C(CSC1=Nc2cccnc2Nc2ccccc21)N1CCN(c2ccccc2)CC1 | x | 38* | x | x | x | x
CCc1ccccc1NC(=O)C1CCN(c2cnc3ccccc3n2)CC1 | x | -2 | x | x | x | x
CC(=NNC(=O)c1cc(-c2cccs2)nc2ccccc12)c1ccccn1 | x | 85* | x | x | x | x
O=C(Nc1nc(S(=O)(=O)Cc2ccccc2)ns1)c1ccc2c(c1)OCO2 | x | -1 | x | x | x | x
COc1cc2c(cc1NCc1ccc3c(c1)OCO3)oc1ccccc12 | -4 | 21 | x | 2 | 4 | 0
CCCS(=O)(=O)N1CCCC(C(=O)NCc2cccnc2)C1 (stereo not drawn) | 24 | 1 | 1 | -3 | x | 0
COC(=O)c1ccc(S(=O)(=O)Nc2ccc(-n3nnn(C)c3=O)cc2)cc1 | x | -10 | x | x | x | x
Cc1ccc2nc3c(cc(C(=O)NC4CCCC4)c(=N)n3C3CCCCC3)c(=O)n2c1 | 58* | 1 | -1 | 2 | 0 | -75
O=C(CC(=O)c1ccccc1)c1ccccc1 | x | -36 | 7 | x | -1 | -6
Cc1ccc(CN2CCN(CCCc3ccccc3)CC2CCO)cc1 (stereo not drawn) | -5 | 0 | 1 | 0 | i | 8
Cc1ccc2c(c1)-c1c(cnn1CC(=O)NC(C)CCc1ccco1)CO2 (stereo not drawn) | 8 | -12 | 11* | -2 | i | 10
O=C(Nc1cccc(-c2nn[nH]n2)c1)c1ccc(Cl)s1 | 6 | 1 | 0 | 1 | i | -1
CCCOc1ccc(CNC(=O)c2sccc2S(=O)(=O)N2CCN(c3ccccc3)CC2)cc1 | x | -10 | x | x | x | x
CC(C)(C)c1ccc(S(=O)(=O)c2n[nH]nc2Nc2ccc(F)cc2)cc1 | x | 4 | x | x | x | x
Nc1cc(N)cc(C(=O)OCC(=O)Nc2cc(S(=O)(=O)N3CCCCC3)ccc2Cl)c1 | 28 | 1 | 11* | 0 | i | 10
COc1cc(/C=C/c2sc3ccccc3[n+]2CCCS(=O)(=O)[O-])ccc1O | 38 | -7 | 10* | -5 | 0 | 19
Oc1ccc(/C=N/n2cc(-c3ccccc3)[nH]c2=S)cc1 | 30 | x | 14* | 0 | 2 | 9
COCCNC(=O)C(=O)Nc1cc(C)nc2ccccc12 | x | -1 | x | x | x | x
COC(=O)C1=C(C)N(Cc2ccc(C(F)(F)F)cc2)C(=NCc2cccc(C(F)(F)F)c2)NC1c1ccccc1C(F)(F)F (stereo not drawn) | x | x | 1 | x | x | 7
Cc1ccc(S(=O)(=O)N(C)c2nc3ccccc3[nH]c2=S)cc1 | 42 | -6 | 1 | -4 | i | 2
COc1ccc([C@@H]2SCCN2C(=O)COc2ccccc2OC)cc1Br | x | -5 | x | x | x | x
O=C(Nc1cccc2ncccc12)c1ccc(Cl)cc1 | -8 | 48* | -1 | 5 | 1 | 2
CCOC(=O)c1ccccc1NC(=O)Cn1c(-c2ccncc2)nc(C)cc1=O | x | -7 | x | x | x | x
O=C(NCCC(O)c1cccc2ccccc12)C(=O)Nc1cccnc1 (stereo not drawn) | x | -6 | x | x | x | x
SMILES | DUSP3 inh | SSB-PriA inh | TcdB inh | SARS 3CLpro inh | Vc quorum ag | CCHF vOTU inh
COc1ccc(Br)c(C(=O)NCCn2ccnc2-c2ncccn2)c1 | x | 91* | x | x | x | x
CCc1ccc2c(c1)c1nnc(NN)nc1n2C | 16 | 6 | 2 | 4 | 1 | 12
Cn1c(=O)c2c(nc(N3CCOCC3)n2CCSc2ncccn2)n(C)c1=O | -10 | -4 | 17* | -1 | -2 | -2
O=C1C2=C(Nc3ccccc3SC2c2ccco2)c2ccccc21 (stereo not drawn) | -8 | 48* | x | 7 | -12 | 4
CCCCN(C)S(=O)(=O)c1ccc(C(=O)Nc2nnc(Cc3cccs3)o2)cc1 | x | 58* | x | x | x | x
Clc1cccc(-c2ccc3ncnc(NCc4cccs4)c3c2)c1 | x | -9 | 11* | x | i | -3
COc1cc(O)c(C(CCN2CCCC2)c2ccc3c(c2)OCO3)c(OC)c1 (stereo not drawn) | 4 | -24 | 0 | x | i | 1
CN(C)CCCNC(=O)C[C@H]1CC[C@@H]2[C@@H](COc3ccc(NC(=O)c4ccc5c(c4)OCO5)cc3C(=O)N2C)O1 | x | x | 11* | x | x | x
CC(C)Oc1ccc(CCC(=O)N/N=C/c2ccc3c(c2)OCO3)cc1 | 51* | x | -1 | -2 | i | -8
COc1ccc(CCNC(=O)c2ccc(S(=O)(=O)N(C)c3ccccc3)cc2)cc1OC | 52* | 5 | 4 | 2 | 0 | 14

Source: PubChem (several laboratories)
